PrPC surface inh – inhibitors of human cell surface prion protein PrPC; actives 0.43% (n = 370,000); P04156; TR-FRET read-out; inhibition, % at 13.8 µM; in the data active = inhibition above about 24%; also: 0% = median of the test wells and 100% = reference compound wells
BJeLR lethal – BJeLR cell viability loss | BJeLR (HRASV12) viability, CellTiter-Glo ATP luminescence, 48 h | actives 0.17% (n = 300,000) | AID 1554 | inhibition, % (test concentration not listed); in the data active = inhibition above about 50%; inconclusive = no clear call, values can overlap the other calls
Y pestis TopoI – Y. pestis Topo-I inhibition via cleavage products; Y. pestis Topo-I cleavage product accumulation, plate reader; activity, % at 10 µM; actives 0.064% (n = 360,000); AID 504884; in the data active = activity above about 50%, passing the limit was not always enough; inconclusive = no clear call, values can overlap the other calls
PfHsp40 rescue – rescue of PfHsp40-mediated yeast toxicity | S. cerevisiae expressing PfHsp40, growth rescue, ATP luminescence | AID 504582 | growth rescue, % at 12.5 µM | actives 0.68% (n = 340,000); in the data active = growth rescue above about 28%, passing the limit was not always enough; inconclusive = no clear call, values can overlap the other calls;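 also: yeast W303a lacking pdr1 and pdr3 grown in galactose medium; growth measured after three days at 30 °C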
PrP UTR inh – suppresses PrP 5' UTR mRNA reporter expression; actives 0.35% (n = 340,000); inhibition, % (concentration not given with the values); cell-based PrP 5' UTR mRNA reporter, plate reader; in the data active = inhibition above about 52%; also: 0 = median of the neutral control wells
PriA SSB inh – K. pneumoniae PriA-SSBct interaction inhibition; AlphaScreen SSBct-PriA binding, biotinylated peptide; inhibition, % at 33 µM; actives 0.6% (n = 430,000); AID 1272365; in the data active = inhibition mostly above about 37%, no sharp cut-off; inactive = mostly below about 20%;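 also: plate controls were negative control peptide for no effect and reference peptide for full effect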
The depositor's hits bear a star; ? = inconclusive; / = not tested or not shown; + = active, no number. The list is not random: actives were taken first. Their share in the collection is about 1.7%.

SMILES	PrPC surface inh	BJeLR lethal	Y pestis TopoI	PfHsp40 rescue	PrP UTR inh	PriA SSB inh
CC(C)(C)C(=O)NC(=S)NNC(=O)c1sc2ccccc2c1Cl	/	16.2	5.6	?	-18.5	4.4
CCCCCCCNS(=O)(=O)c1ccc(Br)cc1	/	/	/	/	/	-2.0
O=C(c1ccc(Cl)s1)N(Cc1ccccn1)c1nc2c(F)cccc2s1	/	/	/	/	/	-8.0
CC[n+]1c(/C=C/N(C)c2ccccc2)n(-c2ccccc2)c2ccc(-c3nc4ccccc4s3)cc21	/	91.3*	9.9	?	15.4	13.8
O=C(NCc1ccc(F)cc1)c1cnn2ccccc12	-6.6	-12.8	3.1	0.4	-92.6	104.2*
Cc1ccc(S(=O)(=O)N2CCCC(C(=O)Nc3nnc(Cc4cccs4)o3)C2)cc1 (stereo not drawn)	/	/	/	/	/	12.0
Fc1ccc2nc3[nH]c4ccccc4c3nc2c1	-10.8	1.2	0.9	47.4*	-99.8	-4.5
COc1ccc(F)cc1S(=O)(=O)N1CCN(c2nc(-c3ccsc3)cs2)CC1	/	/	/	/	/	0.0
N#Cc1nc(Cc2cccc3ccccc23)oc1NCc1ccc(F)cc1	1.5	-10.7	39.7	1.8	-11.3	44.9*
O=C(N/N=C/c1ccc(O)cc1)c1cc(-c2ccc3c(c2)OCO3)n[nH]1	24.9*	-0.9	-8.4	-0.9	-4.1	/
COc1ccccc1N1CCN(C(=O)Cn2cnc3c(sc4cccc(Cl)c43)c2=O)CC1	/	/	/	/	/	-12.0
Cc1cccc(CC(=O)NCCN2CCN(c3ccccc3)CC2)c1	/	/	/	/	/	-14.0
COc1ccc2c(C)cc(SC3CCOC3=O)nc2c1 (stereo not drawn)	16.3	-5.0	2.7	-0.6	1.1	1.0
NC(C(=O)O)c1ccc(Br)cc1 (stereo not drawn)	/	/	/	/	/	-10.0
Cn1c(-c2c(N)n(CCc3ccccc3)c3nc4ccccc4nc23)nc2ccccc21	/	-6.9	-4.7	-1.3	-17.6	-108.0
Cc1ccc(-c2[nH]c3cc(C(=O)NCCCn4ccnc4)ccc3c(=O)c2O)cc1	-13.3	-3.0	-5.5	?	-8.2	12.9
O=[N+]([O-])c1ccc(-c2nc(-c3cccs3)c(-c3cccs3)[nH]2)cc1	20.2	5.3	-34.7	437.9*	-26.5	-0.7
O=C(NCCC1=CCCCC1)C(=O)NCC[C@H](O)c1ccccc1	/	/	/	/	/	-2.0
O=C(/C=C/c1ccc2c(c1)OCO2)NCCSc1ncc(-c2ccc(Cl)cc2)[nH]1	/	/	/	/	/	38.0*
O=C(CNC(=O)OCc1ccccc1)NC1CCN(c2ccc(C(F)(F)F)cn2)C1 (stereo not drawn)	/	/	/	/	/	-3.0
CCc1ccc(C(C)NC(=O)c2cc(C)oc2C)cc1 (stereo not drawn)	1.3	-11.2	-5.4	47.3*	-8.4	-2.9
COc1ccc(O)c(C=NNC(=S)Nc2cccc(S(=O)(=O)N(C)C)c2)c1	/	/	/	/	/	98.5
COc1ccc(CN2CCN(C(c3ccc(F)cc3)c3ccc(F)cc3)CC2)c(OC)c1OC	-2.7	12.0	14.0	39.1*	-1.6	22.9
COc1ccc(SCC(=O)N2CC(Oc3nc4ccccc4s3)C2)cc1	/	/	/	/	/	-17.0
CCCCCCCC(=O)N/N=C/c1ccc(Sc2cccc3cccnc23)o1	/	/	/	/	/	+
SMILES	PrPC surface inh	BJeLR lethal	Y pestis TopoI	PfHsp40 rescue	PrP UTR inh	PriA SSB inh
O=S(=O)(c1ccccc1)C1CC2CCC(C1)N2S(=O)(=O)C1CC1 (stereo not drawn)	/	/	/	/	/	91.0*
Oc1ccc(Cl)cc1CNCC12CC3CC(CC(C3)C1)C2	/	/	/	/	/	-8.0
N#Cc1nc(-c2ccccc2)oc1N1CCCCC1	/	0.8	1.2	0.4	-17.2	3.2
Clc1ccc(OCCn2cnc(Cl)c2Cl)cc1	3.9	2.0	20.8	12.1	-9.9	43.0*
O=c1c2ncccc2n(Cc2ccc(Br)cc2)c(=O)n1Cc1ccc(Cl)cc1	/	/	/	/	/	0.0
CCc1c(C)nc(SCc2c(F)cccc2Cl)[nH]c1=O	/	/	/	/	/	-4.0
COC(=O)C1=C(C)N(Cc2ccccc2)C(=NCc2cccc(C(F)(F)F)c2)N[C@H]1c1cccc(F)c1	-4.3	99.1*	-1.3	5.4	-12.2	-17.4
O=C(O)c1cccc2c3c([nH]c12)CCCC3	-3.4	2.9	-6.4	127.8*	-17.1	-9.6
CS(=O)(=O)N1CCCCC1c1cc(C(=O)Nc2ccc3c(c2)OCO3)no1 (stereo not drawn)	-3.1	/	0.7	/	/	/
CCOC(=O)[C@]12Cc3c(cc(OC)c(OC)c3OC)[C@H]1N(C1CCCCC1)C(=O)c1ccccc12	31.7*	/	/	/	/	/
Cc1cccc(CCN=c2c([N+](=O)[O-])nn(-c3ccccc3)n2O)c1	-19.2	-3.6	-7.1	6.5	10.8	39.5*
Cc1cc(C(F)(F)F)nc(CCNC(=O)NCc2cccs2)n1	/	/	/	/	/	15.0
Oc1c(Cl)cc(CN2CCCCC2)c2cccnc12	/	38.6	-3.4	0.2	-10.3	/
N#Cc1nc(COc2ccc(Br)cc2)oc1N1CCCCC1	/	/	/	/	/	104.2*
COc1cccc(C2C(S(=O)(=O)c3ccc(C)cc3)=C(O)C(=O)N2c2ccc(C)cc2)c1 (stereo not drawn)	/	/	/	/	/	-5.0
Nc1ccc2ccccc2c1	7.2	/	-7.8	-0.9	-17.6	23.0
Cc1cccc(C(=O)Nc2nc(-c3ccc([N+](=O)[O-])cc3)cs2)c1	/	/	/	/	/	-2.0
O=[N+]([O-])c1ccc(Nc2nc(NCCO)nc(N3CCCC3)n2)cc1	-13.6	-7.6	-7.5	-0.3	-4.2	2.4
Oc1c(C2=NCCNC(C(F)(F)F)=C2)ccc2ccccc12	-13.5	7.5	-1.6	-1.9	-110.8	45.4*
CS(=O)(=O)c1ccc(Nc2nc(CC(=O)NC3CCCC3)cs2)cc1	/	/	/	/	/	-6.0
COC(=O)c1ccc(C(=O)Nc2nnc(-c3cc(C)n(C)n3)o2)cc1	/	/	/	/	/	95.0*
CO/N=C/c1ccc(N2CCN(C)CC2)c([N+](=O)[O-])c1	/	/	/	/	/	+
COc1cn(CC(=O)Nc2ccc3c(c2)OCCO3)c(CSc2nc(C)cc(C)n2)cc1=O	/	/	/	/	/	-5.0
O=C(O)c1ccc2c(n1)NCCC2	/	/	/	/	/	94.0*
NNc1nc(Nc2ccc([N+](=O)[O-])cc2)nc(N2CCCCCC2)n1	3.6	-24.1	1.4	-2.5	-26.8	54.1*
SMILES	PrPC surface inh	BJeLR lethal	Y pestis TopoI	PfHsp40 rescue	PrP UTR inh	PriA SSB inh
Cc1ccc(CNC(=O)CCn2cc(-c3ccc(C)cc3)nc2CCN)cc1	-2.8	/	12.5	40.2*	-23.3	20.0
O=C(Nc1ccc2c(c1)OCO2)c1cc(C2CCCN(C(=O)CCCc3ccccc3)C2)on1 (stereo not drawn)	23.3	/	29.8	/	/	/
N#Cc1nc(-c2ccco2)oc1N1CCN(c2cccc(Cl)c2)CC1	-1.5	-0.5	10.5	1.4	-2.6	49.9*
CCN(CC)S(=O)(=O)c1ccc(-c2nc(C#N)c(NCc3ccc4c(c3)OCO4)o2)cc1	/	/	/	/	/	-2.0
COc1ccccc1N1CCN(C(=O)c2csc3nc(-c4ccc(F)cc4)cn23)CC1	/	/	/	/	/	20.0*
Cc1cccnc1Nc1nc(-c2ccccn2)cs1	23.8	53.1*	1.1	76.7*	-27.8	67.7*

Screening results deposited in PubChem BioAssay by several laboratories.
